Each structure is given as a SMILES string. Inconclusive results are not listed. Unmarked numbers belong to inactive results. Active and inactive are the calls of the source. Calls follow the shape of the dose curve; as a rule, active = well fitted cell-killing curve with a large enough effect; inconclusive = small, poorly fitted or top-dose-only effect, or effect the other way; inactive = flat fitted curve, though single readings scatter.
Potency is read from the fitted curve at half-maximal effect.

The experiment in a line: qHTS for Inhibitors of Ubiquitin-specific Protease USP2a Using CHOP2 as the Reporter: Cytotox Assay (AID 652170). Also: nearly all actives have a fitted effect of over 70% in size. Particulars: HCT116 viability, CellTiter-Glo luminescence, 72 h; series mostly up to 46.1 µM; activity change, negative = cytotoxicity: at the top concentration. The source says:
Homeostasis of cellular proteins is maintained through a combination of synthesis and degradation. The pathway that accounts for the majority of protein degradation is the ubiquitin-proteasomal pathway. Ubiquitin (Ub) is highly conserved in all cells and the generation of a multi-Ub chain typically targets proteins for degradation by the proteasome. However, ubiquitination is highly reversible and dynamic. Deubiquitination, the reverse process, is catalyzed through the action of enzymes referred to as isopeptidases or deubiquitinating enzymes (DUBs). This group of enzymes is collectively responsible for maintaining adequate pools of free ubiquitin and regulating the ubiquitination status of cellular proteins. The class of DUBs referred to as the ubiquitin-specific proteases (USP) family functions endoproteolytically to cleave Ub chains from a wide range of protein substrates. USP2a deubiquitinates fatty acid synthase (FASN) which has recently been identified as an emerging oncology target. To identify inhibitors of USP2a a cell-free qHTS assay was employed. Confirmed qHTS active compounds were tested for cytoxicity in HCT116 cells (human colon cancer cells) using the Cell Titer Glo luciferase-coupled ATP detection system from Promega. This assays monitors cell proliferation by quantitating the amount of ATP present by luciferase, which in the presence of ATP converts […]. A compound that inhibits cell proliferation would result in a decrease in luminescence. The data were normalized to control columns representing maximum signal (cells with DMSO) and background (no cells with DMSO). The cells were cultured in DMEM with 10% FBS and plated in white solid-bottom tissue-culture treated plates. NIH Molecular Libraries Probe Centers Network [MLPCN] NIH Chemical Genomics Center [NCGC] MLSCN Grant: MH079852 PI Name: Benjamin Nicholson, Progenra Inc, Malvern, PA
5 uL of HCT116 (600 cells/well) were plated into a 1536 well plate and then incubated for 6 hr at 37 deg C, 5% CO2. Compounds are added through pinning before the plate is incubated for 72 hr at 37 deg C, 5% CO2. Then, 3 uL of Cell Titer Glo is added, the plate is left at RT for 10 min, before luminescence is detected using the ViewLux.
For orientation: qHTS replaces the single test concentration by a dilution series.
Take `Cc1ccc(-c2cc(C(=O)Nc3ncco3)c3ccccc3n2)cc1C`: the Potency was 1.32 µM (active). Consider `CCNC(=O)C1CCC(C(=O)Nc2ccc([S+](=O)([O-])Nc3nccs3)cc2)CC1` (stereo not given), for which the “activity change, negative = cytotoxicity” value was -2.91%. For `Cc1ccc(S(=O)(=O)N(C)c2ccccc2C(=O)Nc2nc(-c3ccccc3)cs2)cc1`, the “activity change, negative = cytotoxicity” value is 4.15%. On the same count and under the same terms, as for `O=C(Nc1ccc(S(=O)(=O)Nc2nccs2)cc1)C1CCC2(CC1)CC2`, the figure is 22.2%; as for `O=C(Cc1ccccc1)Nc1ccc(S(=O)(=O)Nc2nccs2)cc1`, 2.48%. The same measure, in the same setting: the same measure for `COc1ccc(NC(=O)c2cc(-c3ccc(C)c(C)c3)nc3ccccc23)cc1`: 11.9%; for `CC1CC1C(=O)Nc1ccc([S+](=O)([O-])Nc2nccs2)cc1` (stereo not given): -3.34%; for `O=C(Cc1ccc2ccccc2c1)Nc1ccc(S(=O)(=O)Nc2nccs2)cc1`: -3.86%. Still for that read-out and setting: the same measure for `COc1ccc(NS(=O)(=O)c2ccc(C)cc2)cc1C(=O)Nc1nc(-c2ccccc2)cs1`: -17.9%. As for `CC(=O)Nc1ccc(S(=O)(=O)Nc2nccs2)cc1`, the Potency entry is “inactive”. Turning to `O=C(Nc1nc(-c2ccccc2)cs1)c1ccncc1NS(=O)(=O)c1ccc(N2CCCC2=O)cc1`, the “activity change, negative = cytotoxicity” value was 4.61%. With `Cc1ccc(S(=O)(=O)n2cc(C(=O)Nc3nc(-c4ccccc4)cs3)c3ccccc32)cc1`, the “activity change, negative = cytotoxicity” value is -24.7%. Still for that read-out and setting: as for `Cc1ccc(-c2cc(C(=O)Nc3cccc(Cl)c3)c3ccccc3n2)cc1C`, the figure is 8.01%. Turning to `Cc1ccc(S(=O)(=O)Nc2cccnc2C(=O)Nc2nc(-c3ccccc3)cs2)cc1`, the Potency is 14.8 µM (active). On to `O=C(Nc1ccc([S+](=O)([O-])Nc2nccs2)cc1)c1ncn[nH]1`, for which the “activity change, negative = cytotoxicity” value was -18%. The same measure, in the same setting: the same measure for `Cc1ccc(-c2cc(C(=O)Nc3ccc(C(=O)O)cc3)c3ccccc3n2)cc1C`: 5.43%. As for `CCCCCC1CCC(C(=O)Nc2ccc(S(=O)(=O)Nc3nccs3)cc2)CC1` (stereo not given), the Potency entry is “inactive”. In the case of `CCC1CCC(C(=O)Nc2ccc(S(=O)(=O)Nc3nccs3)cc2)CC1` (stereo not given), the “activity change, negative = cytotoxicity” value was -7.29%. The same measure, in the same setting: as for `Cc1ccc(C(=O)[C@H]2CC[C@@H](C(=O)Nc3ccc(S(=O)(=O)Nc4nccs4)cc3)C2)cc1C`, the figure is -12.7%; as for `O=S(=O)(Nc1nc(CN2CCOCC2)nc2sc3c(c12)CCC3)c1ccc2c(c1)OCCO2`, 17%.

For `CC(C)Oc1ccccc1C(=O)Nc1nc(-c2ccccc2)cs1`, the “activity change, negative = cytotoxicity” value was -17%. Still for that read-out and setting: the same measure for `CCCCc1ccc(C(=O)Nc2ccc(S(=O)(=O)Nc3nccs3)cc2)cc1`: -5.69%. The same measure, in the same setting: as for `Cc1ccc(S(=O)(=O)Nc2cnccc2C(=O)Nc2ccccc2)cc1`, the figure is -3.63%; as for `Cc1ccc(S(=O)(=O)Nc2ccccc2C(=O)Nc2ccc(-c3ccccc3)nn2)cc1`, -14.1%; as for `COc1cccc(NC(=O)c2cc(-c3ccc(C)c(C)c3)nc3ccccc23)c1`, -20.9%. On the same count and under the same terms, as for `COC(=O)c1ccccc1C(=O)Nc1nc(-c2ccccc2)cs1`, the figure is 4.34%; as for `O=C(Nc1ccc(S(=O)(=O)Nc2nc(-c3ccccc3)cs2)cc1)c1ccc2ccccc2c1`, 2.6%; as for `CCS(=O)(=O)N1CCC(C(=O)Nc2ccc(S(=O)(=O)Nc3nccs3)cc2)CC1`, -0.738%. As for `CC(C)(C)OC(=O)N1CCC(C(=O)Nc2ccc([S+](=O)([O-])Nc3nccs3)cc2)CC1`, the “activity change, negative = cytotoxicity” value was 17.2%. On the same count and under the same terms, as for `Cc1ccc(-c2cc(C(=O)Nc3ccc(S(=O)(=O)N(C)C)cc3)c3ccccc3n2)cc1C`, the figure is 19.9%.

As for `Cc1ccc(S(=O)(=O)Nc2ccccc2C(=O)Nc2ccc(-c3ccccc3)cc2)cc1`, the Potency is 13.2 µM (active). Same read-out and setting: as for `Cc1ccc(S(=O)(=O)Nc2ccc(F)cc2C(=O)Nc2nc(-c3ccccc3)cs2)cc1`, the figure is 14.8 µM (active); as for `Cc1ccc(S(=O)(=O)Nc2ccccc2C(=O)Nc2nc(-c3ccc(Cl)cc3)cs2)cc1`, 8.33 µM (active).

For the compound `O=C(Nc1ccc(S(=O)(=O)Nc2nccs2)cc1)[C@@H]1CC[C@H](C(=O)c2ccccc2)C1`, the “activity change, negative = cytotoxicity” value was -7.7%.

Regarding `Clc1nc(CN2CCOCC2)nc2sc3c(c12)CCC3`, the “activity change, negative = cytotoxicity” value was 15.9%.

Regarding `N#Cc1ccc(NS(=O)(=O)c2ccc(NC(=O)Cc3ccc(F)c(Cl)c3)cc2)cc1`, the “activity change, negative = cytotoxicity” value was 18.9%. Still for that read-out and setting: as for `Cc1ccc(-c2cc(C(=O)Nc3ccc(S(=O)(=O)NCc4nccs4)cc3)c3ccccc3n2)cc1C`, the figure is -0.363%; as for `O=C(Nc1nc(-c2ccccc2)cs1)c1ccccc1`, -20%. `Cc1ccc(S(=O)(=O)Nc2cc(C(=O)Nc3nc(-c4ccccc4)cs3)ccn2)cc1`: the “activity change, negative = cytotoxicity” value was 7.9%. Still for that read-out and setting: the same measure for `Cc1cccc2c(C(=O)O)cc(Cl)nc12`: 30.1%.

The record behind these values is PubChem BioAssay (NCATS).
